# MITF primary: blocks human microphthalmia-associated transcription factor | AlphaScreen MITF homodimerization, bead proximity signal | hit rate 0.91% among 650,000 | O75030 | inhibition, % at 2.6 µM; in the data active = inhibition above about 50%;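 note: 0% = vehicle wells with protein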
# TEAD-YAP inh: TEAD-YAP interaction inhibition; HEK-TIYL cells, TEAD-Gal4/YAP UAS-luciferase luminescence; inhibition, % at 9.12 µM; hit rate 1.4% among 640,000; in the data active = inhibition above about 32%;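 note: 0% = median of test compound wells and 100% = reference inhibitor wells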
# GPR151 activ: human GPR151 activation. Q8TDV0. hit rate 1% among 650,000. activation, % at 11.2 µM. AID 1508602. PathHunter beta-arrestin GPR151 cells, luminescence; in the data active = activation above about 4.9%;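 note: 0% = median of compound wells and 100% = cells with positive control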
# Target sequence (Q8TDV0 whole entry, looked up): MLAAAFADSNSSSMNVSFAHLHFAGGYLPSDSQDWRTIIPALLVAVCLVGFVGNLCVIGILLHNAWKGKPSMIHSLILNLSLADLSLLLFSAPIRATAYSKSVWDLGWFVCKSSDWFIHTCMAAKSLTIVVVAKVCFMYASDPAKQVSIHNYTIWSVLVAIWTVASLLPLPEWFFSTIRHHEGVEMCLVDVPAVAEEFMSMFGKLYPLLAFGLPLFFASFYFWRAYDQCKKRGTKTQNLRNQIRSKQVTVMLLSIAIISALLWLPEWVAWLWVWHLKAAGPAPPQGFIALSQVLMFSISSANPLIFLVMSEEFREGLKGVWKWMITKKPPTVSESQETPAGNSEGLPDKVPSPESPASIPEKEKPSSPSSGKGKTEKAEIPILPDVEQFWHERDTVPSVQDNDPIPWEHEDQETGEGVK
# FBW7 act: activators of human E3 ligase FBW7; AlphaScreen FBW7–phospho-cyclin E peptide binding, activator screen; Q969H0; normalized activity (activation), % at 26.1 µM; hit rate 0.13% among 650,000; in the data active = normalized activity above about 1.9%;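 note: purified mutant Fbw7 with reduced substrate affinity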
# GPR151 conf act: human GPR151 activation, confirmation screen | AID 1508609 | activation, % at 11.2 µM | shares compounds with GPR151 activ | GPR151 PathHunter beta-arrestin cells, luminescence, 90 min; % of EA-reagent control over plate median | 6,700 tested, under 10 active;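 active = mean percent activation across replicates above the confirmation screen cutoff of 4.91%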
# GPR119 counter: activates human GPR119 in a GPR151 counter-screen; hit rate 0.3% among 6,700; GPR119 PathHunter beta-arrestin cells, luminescence, 90 min; 0 = compound-well median, 100 = enzyme-acceptor control; activation, % at 11.2 µM; AID 1508611; shares compounds with GPR151 activ;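 active = mean percent activation in the counterscreen above 29.09%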;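 note: counterscreen on off-target GPR119 to flag nonselective hits from the GPR151 activator screen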
# * marks the source's active call; other numbers are inactive results; / = no result given; ! = not active in a repeat. Compounds with a hit are over-represented: about 3.5% of the library has one in this group of screens.
SMILES,MITF primary,TEAD-YAP inh,GPR151 activ,FBW7 act,GPR151 conf act,GPR119 counter
Cc1cc(=O)[nH]c(SC(C)C(=O)Nc2cccc(Cl)c2)n1 (configuration not stated),-24,-14,8.7*,0,-1,-4
O=C1CC(c2ccc(Br)cc2)=NO1,19,-8,0,0,/,/
COc1cc(CO)ccc1OCc1cccc(F)c1,-22,-44,-1,0,/,/
Cc1ccc(NC(=O)NC23CC4CC(CC(C4)C2)C3)cc1,-7,-22,5.6*,0,1,3
Nc1c(Br)cc(Br)cc1CNC1CCC(O)CC1 (configuration not stated),-14,-1,5.7*!,0,0,7
Cc1ccc(-c2nc3cc(Cl)ccc3c(=O)o2)cc1C,-8,-47,-2,0,/,/
O=C(Nc1ccc2oc(-c3cc(Br)ccc3Cl)nc2c1)c1ccc([N+](=O)[O-])o1,6,14,1,0,/,/
Cc1ccc(N(CC(=O)NCCC2=CCCCC2)S(C)(=O)=O)cc1Cl,18,3,15*,0,1,-8
CN(C)CCN(C)c1cc(-c2cn[nH]c2)ccc1NC(=O)N(C)Cc1ccccc1,3,2,1,0,/,/
COc1cccc(-n2cc(C(=O)N3CCCCCC3)c3ccccc3c2=O)c1,1,2,3,0,/,/
C[C@@H](O)[C@@H]1NC(=O)[C@@H]2C[C@H](NCc3cccs3)CN2C1=O,12,2,-1,1,/,/
CCN(CC)CC(O)COCc1nc2c(c(=O)n(C)c(=O)n2C)n1C (configuration not stated),-15,2,-1,1,/,/
COc1cccc2cc(C(=O)C3=C(O)C(=O)N(Cc4ccco4)C3c3cccnc3)oc12 (configuration not stated),-2,11,5.4*,0,0,9
COc1cc2nc(C3CCC3)n(NC(=O)c3ccc(F)cc3F)c(=O)c2cc1OC,3,-7,0,0,/,/
COc1cccc(C(=O)/C=C/c2ccccc2OC)c1,16,-17,7.1*,0,2,5
O=C(c1ccc(C(F)(F)F)cc1)N1CCN2C(=O)[C@@H]3CSCN3C(=O)[C@H]2C1,-6,4,0,0,/,/
O=C(CN1CCN(S(=O)(=O)c2ccc3c(c2)OCCO3)CC1)c1cccs1,0,-3,9.7*,0,0,-1
Cc1cc2c(cc1C)C(c1cc([N+](=O)[O-])ccc1Cl)CC(=O)N2 (configuration not stated),4,-2,5.0*,0,2,10
Cc1ccc(C(=O)N/C(=C\c2ccco2)C(=O)Nc2ccccc2)cc1C,0,-10,5.6*,0,0,-5
CC[C@H](C)[C@@H]1NC(=O)[C@@H]2C[C@H](NC(=O)Nc3cccc(Cl)c3)CN2C1=O,-10,-21,5.3*,0,0,9
Cc1cccc(N(Cc2c(F)cccc2Cl)S(C)(=O)=O)c1,5,6,6.9*,1,-1,-14
O=C1OC(c2cccc(Cl)c2)=N/C1=C\c1ccccc1Cl,12,-1,0,0,/,/
O=C(CCCc1ccccc1)Nc1ccc(F)cc1,-4,-90,6.1*,0,-1,-13
COc1ccccc1NC(=O)C1CC(=O)OC12CCOC(C)(C)C2 (configuration not stated),-4,-19,6.5*,0,0,7
Cc1cc(C(=O)Nc2cccc(O)c2)ccc1[N+](=O)[O-],15,-36,-1,0,/,/
SMILES,MITF primary,TEAD-YAP inh,GPR151 activ,FBW7 act,GPR151 conf act,GPR119 counter
COc1cc(NC(=O)NCC(c2ccc(N(C)C)cc2)N2CCN(C)CC2)cc(OC)c1 (configuration not stated),7,11,0,0,/,/
Cc1ccccc1-n1c(=S)sc2c(=O)n(-c3ccccc3)c(=S)[nH]c21,-7,-5,-1,0,/,/
O=C(N/N=C/c1ccc(O)cc1O)c1ccc(O)cc1,-1,-22,-2,-1,/,/
O=C(C1CC12CCN(Cc1ccccc1O)CC2)N1CCN(c2ccccc2)CC1 (configuration not stated),10,6,-2,0,/,/
CN1C(=O)/C(=c2\sc3nc(=O)c(Cc4ccccc4)nn3c2=O)c2ccccc21,15,3,5.5*,0,0,4
COC(=O)C1CCN(C(=O)CC(C)(C)C)CC1,17,-2,6.1*,0,2,3
CC(C)C(=O)Nc1cccc(C(=O)N2CCCc3ccccc32)c1,18,10,6.5*,0,1,-1
Cc1ccc(C)c(-c2cc(C(=O)NN3CCOCC3)c3ccccc3n2)c1,-2,-2,5.4*,0,-1,-10
N#Cc1ccccc1NC(=O)CSc1ccc([N+](=O)[O-])cn1,23,11,-1,0,/,/
CCC(=O)Nc1nc2c(OC)ccc(OC)c2s1,5,12,5.0*,0,-1,2
COc1ccc(-c2cc(C#N)nc(N3CCN(c4ccccc4)CC3)n2)cc1,-14,0,5.2*,0,0,-3
CN(C)c1ccc(CNC(C)(C)CO)cc1,14,2,5.1*,1,1,3
Cc1ccc(NC(=O)Cn2c(=O)n(Cc3ccco3)c(=O)c3oc4ccccc4c32)cc1,-6,6,1,0,/,/
COc1ccccc1CNC(=O)CCCCCn1c(=S)[nH]c2ccccc2c1=O,-6,-4,0,0,/,/
N#C/C(=C\c1cn(Cc2ccccc2)c2ccccc12)C(=O)NC1CC1,5,-37,5.2*,0,1,10
N#CC1=C(SCC(=O)Nc2ccc(F)cc2)NC(=O)CC1c1cccc([N+](=O)[O-])c1 (configuration not stated),11,7,0,0,/,/
COc1ccc(N2C(=O)c3ccc(NC(C)=O)cc3C2=O)cc1,5,5,1,0,/,/
NC(=O)c1cc2ccc(O)cc2oc1=Nc1ccc(-c2ccccc2)cc1,13,-9,1,1,/,/
Cc1nn(C)c(C)c1-c1nc(Nc2ccc(N3CCOCC3)cc2)c2ncn(C(C)C)c2n1,12,-22,-1,0,/,/
O=C(CSc1nc2cc(C(=O)NCC3CCCO3)ccc2c(=O)n1Cc1ccco1)NC1CCCC1 (configuration not stated),-3,11,-1,0,/,/
CCN(CCN(C)C)Cc1ccc(NC(C)=O)cc1,46,9,-1,0,/,/
